Reference: PubChem BioAssay AID624331 (National Center for Advancing Translational Sciences (NCATS), 2012)
Records with an inconclusive call do not appear. Where a call stands in place of a potency, no number is given. Calls of active or inactive are those of the source. The call rests on the fitted dose curve; in most records, active means well fitted activation curve with a large enough effect; inconclusive means small, poorly fitted or top-dose-only effect; inactive means no such curve, though single readings can be large or run the other way.

assay: qHTS assay for re-activators of p53 using a Luc reporter: Hit Validation with no p53 Expressed; conditions: p53-null cells, luciferase reporter counter-screen; series mostly up to 46.1 µM
Method in brief: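 Counter-screen of primary hits in a cell line not transfected with p53, in Opti-MEM with 10% FBS; compounds at several concentrations (10 mM stock, 1:5; top 46.1 µM in well), 24 h at 37 deg C, 5% CO2. Luminescence read after 10 min with Amplite reagent.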
Potency means the concentration at half of the fitted maximal effect.

SMILES | Potency
Brc1c(CSc2nc3ccccc3s2)nc2ncccn12 | inactive
O=C(NC(=S)Nc1ccccc1Br)C1CCCCC1 | inactive
CCOC(=O)c1cccc(C2=CC(=O)C[C@H](c3ccc(OC)cc3)C2)c1 | inactive
C1=C(CCNc2ncnc3nc[nH]c23)CCCC1 | inactive
Cc1csc(SCC(=O)Nc2ccc(C)c(F)c2)n1 | inactive
Cc1cc2[nH]c3ccccc3c2c(C)n1 | inactive
CC(C)c1ccc(OCC(=O)NC(C)c2ccccc2)cc1 (centres undefined) | inactive
COc1ccc(-n2cc(-c3ccccc3)[nH]c2=S)cc1 | inactive
CCCCn1c(O)c(N=Nc2ccccc2O)c2ccccc21 | inactive
O=C(NNC(=O)c1ccc(Cl)cc1Cl)c1ccncc1 | inactive
COc1ccccc1-c1nc(-c2ccc(Br)o2)no1 | 820 nM (active)
Fc1cccc(NCc2cn3ccccc3n2)c1 | inactive
O=C(NOCc1ccccc1)c1ccccc1 | inactive
COC(=O)c1ccc(/C=C/c2ccc3cccc(OC(C)=O)c3n2)cc1 | inactive
CC(C)[C@H](NC(=O)c1ccc(Cl)cc1Cl)C(=O)NNc1cccc(C(=O)O)c1 | inactive
C/C(=N\NC(=S)NC(C)C)c1ccc(Cl)s1 | inactive
CC(=O)c1ccc(NC(=O)CCc2nnc3ccc(NCc4ccco4)nn23)cc1 | inactive
C=CCNc1ncnc2c1cnn2-c1ccc(Cl)cc1 | inactive
COCCSc1ccccc1C(=O)Nc1cc(C)ccn1 | inactive
CN(C)c1ccc(NC(=O)CCCc2ccccc2)cc1 | inactive

SMILES | Potency
CCOC(=O)NC1(Nc2ccc(C)cc2)Oc2ccccc2O1 | inactive
CCOc1ccc(NC(=O)c2cnsn2)cc1 | inactive
COc1cccc(NC(=O)c2ocnc2C)c1 | inactive
N#Cc1ccccc1NC(=O)c1cccc(COc2ccc(Cl)cc2Cl)c1 | 116 nM (active)
O=c1oc(CCO)cc2ccc(C#Cc3ccsc3)cc12 | inactive
CC(C)(C)c1nnc(N/N=C/c2cc(Br)ccc2O)n(N)c1=O | inactive
CCOc1cccc(-c2nc3cc(C)ccc3o2)c1 | inactive
O=S(=O)(CCOc1ccccc1)c1nc2ccccc2[nH]1 | inactive
Cc1ccc(NC(=O)C2CCCO2)cc1[N+](=O)[O-] (centres undefined) | inactive
COc1ccc(C(=O)N=c2nc3ccccn3s2)cc1 | inactive
CCC(Sc1nc2ccccc2c(=O)n1CCN1CCOCC1)C(=O)NCc1cccnc1 (centres undefined) | inactive
ON=C1c2cc(OCCN3CCCCC3)ccc2-c2ccc(OCCN3CCCCC3)cc21 | inactive
COc1ccc2nc(SCc3ccccc3)nc(C)c2c1 | inactive
COCCn1c(SCC(=O)c2c(N)n(C3CC3)c(=O)[nH]c2=O)nnc1-c1cccc(C)c1 | inactive
CC(=O)c1cc2c(C)c(C(=O)c3ccccc3)oc2cc1O | inactive
O=C(Nc1ccc(Br)cn1)c1cccc(-c2cc3ccccc3oc2=O)c1 | inactive
COc1cccc(/C=N/Nc2cc(-n3nc(C)cc3-c3ccccc3)ncn2)c1O | inactive
CCN(CC)C(=O)CSc1ncnc2c(-c3cccs3)nsc12 | inactive
Cc1cccc(NC(=O)/C=C/c2ccc(Cl)cc2)n1 | inactive
